# Results as given in PubChem BioAssay (NCI).
# This is part of a sample that, as a whole, favours compounds with a hit. Of some 83,000 tested, about 20% had one in any assay.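 Single-concentration screen, 48 h exposure, 96-well plates. Endpoint: percent growth. Below 10 = active.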 Unmarked numbers belong to inactive results. Calls of active or inactive are those of the source.
# Test system: HL-60(TB) leukemia
# Assay: NCI-60 one-dose screen, 48 h (100 = growth as untreated, 0 = no growth, -100 = all killed)
# Settings: 10 µM unless noted
row,SMILES,growth
1,Cc1ccc(-c2nc(N3CCCNCC3)c3oc(-c4ccc(C)cc4)nc3n2)cc1,-69.3% (active)
2,Cc1cc2c(c(C)c1Cl)C(=O)/C(=C/c1ccc(O)c(O)c1)O2,108%
3,CC/C(=C(/c1ccc(Cl)cc1)c1ccc(OCCN2CCCCC2)cc1)c1ccc(Cl)cc1,68.5%
4,Cc1ccc(N=Nc2ccccc2)cc1,85.8%
5,COc1ccc(Br)cc1NC(=O)Nc1cccc2c1ccn2Cc1ccnc(N)c1,10.5%
6,COc1cc2nc3cc([N+](=O)[O-])ccc3c(NCCCNCC(C)(C)O)c2cc1OC,-0.733% (active)
7,COc1ccc(/C=C/C(=O)Nc2cc(/C=C\c3cc(OC)c(OC)c(OC)c3)cc(OC)c2OC)cc1OC,-38.1% (active)
8,Cc1ccc(C[P+](c2ccccc2)(c2ccccc2)c2ccccc2)cc1,-63.4% (active)
9,CCc1ccc(Oc2c(-c3ccc(OCc4ccc(Cl)cc4)cc3O)nn(C)c2C(F)(F)F)cc1,-36.9% (active)
10,COC(=O)[C@]12CC[C@@H](C(=O)/C=C/c3cccnc3)[C@@H]1[C@H]1CC[C@@H]3[C@@]4(C)C/C(=C/c5cccnc5)C(=O)C(C)(C)[C@@H]4CC[C@@]3(C)[C@]1(C)CC2,-30.2% (active)
11,Cn1c2c(c3ccc(-c4ccn[nH]4)cc3c1=O)C(=O)c1ccccc1-2,-17.7% (active)
12,OCC1OC2C(NC(=S)N2c2ccccc2)C(O)C1O (stereo not given),90.8%
13,CCCCCCC(CCCC)COC(=O)c1ccc(Cl)cc1 (stereo not given),100%
14,O=C(Nc1cccc(Cl)c1)Oc1c(Br)c(Br)c(Br)c(Br)c1Br,88.4%
15,COc1ccc(/C=C(\C#N)c2cc3ccccc3n2C)cc1,0.415% (active)
16,O=C1C(N2CCOCC2)=C(I)C(=O)c2ncccc21,80.9%
17,COc1ccc(/C(C)=N/NC(=O)CSc2nc3ccccc3c(=O)n2Cc2ccc(S(N)(=O)=O)cc2)c(OC)c1,102%
18,COC(=O)c1[nH]c(=O)c(C#N)c(C(=O)OC)c1C(=O)c1ccccc1,94.8%
19,CNC(=O)c1c(C)oc2cc(Oc3ncnc4cc(OC)c(OC)cc34)ccc12,117%
20,CCc1c2c(nc3ccc(OCc4ccc(B5OC(C)(C)C(C)(C)O5)cc4)cc13)-c1cc3c(c(=O)n1C2)COC(=O)[C@]3(O)CC,-1.71% (active)

row,SMILES,growth
1,COc1cc(/C=C/C(=O)c2ccc(Cl)cc2)cc(CN2CCCCC2)c1O,94.2%
2,c1ccc2sc(SSN3CC4CCC(CC4)C3)nc2c1,89.3%
3,COC(=O)[C@H](CCCCNC(=O)OCc1ccccc1)NC(=O)[C@@H](NC(=O)Nc1cc(C(F)(F)F)cc(C(F)(F)F)c1)C(C)C,-9.21% [100 µM] (active)
4,CCCCCCCCCCCCCCCCCCn1cc(COc2ccc(C=O)cc2)nn1,86.7%
5,COC(=O)Nc1nc2ccc(C(=O)C3CC3)cc2[nH]1,-56.2% (active)
6,CCN(CC)CCNc1ccc([N+](=O)[O-])c2sc3cc(Cl)ccc3c(=O)c12,54.7%
7,COc1ccc(C2Nc3nc(SC)nc(N)c3N=C3c4ccccc4CCC32)cc1 (stereo not given),71.1%
8,Cc1ccc(C(=O)C(Br)C(Br)c2ccccc2)cc1 (stereo not given),45.1%
9,COc1ccc2cc(C(=O)N3CCC([C@@H](C)C(=O)NCc4ccc5c(c4)OCO5)CC3)[nH]c2c1,91% [50 µM]
10,CCCCC1COc2cccc3c(SCC(=O)N(C)c4cccc(Cl)c4)cc[n+]1c23 (stereo not given),102%
11,c1ccc(-c2n(Cc3ccc4ccccc4n3)cc[n+]2Cc2ccc3ccccc3c2)cc1,-54.3% (active)
12,COc1ccc2nc(-c3c(-c4ccccc4)nc4ncccn34)[nH]c2c1,98%
13,C/C(Cc1ccc(Cl)cc1)=C(\c1ccc(OCCN2CCCCCC2)cc1)c1ccc(OC(=O)C2CCCCC2)cc1,17.6%
14,CC(=O)OC[C@]12CC[C@@H]([C@@H](C)C(N)=O)[C@@H]1[C@H]1CC[C@@H]3[C@@]4(C)CC[C@H](OC(C)=O)C(C)(C)[C@@H]4CC[C@@]3(C)[C@]1(C)CC2,-23.1% [100 µM] (active)
15,COc1ccc(CCNC2=CC(=O)CCC2)cc1OC,69.4%
16,CCN(CC)c1ccc2nc3c4ccccc4c(=O)cc-3n(-c3ccccc3)c2c1,-26.7% (active)
17,CC(C)CCC[C@@H](C)[C@H]1CC[C@H]2[C@@H]3CC=C4N(c5ccccc5)C(=O)CC[C@]4(C)[C@H]3CC[C@]12C,90.9%
18,O=S(=O)(CCN1CCOCC1)Nc1cncc(-c2ccc3ncnc(Nc4ccc(F)c(Cl)c4)c3c2)c1,110%
19,Cn1c(-c2ccccc2)c(/C=C/C2=[N+](C)c3ccccc3C2(C)C)c2ccccc21,-52.5% (active)
20,COc1cc(/C=C2\C(=O)N(c3c(Cl)cccc3Cl)c3ccccc32)cc(OC)c1OCCCCCCn1c2ccccc2c(=O)c2ccccc21,106%
